Activity calls are given as the source filed them. Rule for the calls: active = hit-call score of the fitted dose curve at least 0.9, where 1 is the maximum; inactive = score below 0.9.

Transcriptional activator Myb (Homo sapiens), sequence (P10242 whole entry, looked up): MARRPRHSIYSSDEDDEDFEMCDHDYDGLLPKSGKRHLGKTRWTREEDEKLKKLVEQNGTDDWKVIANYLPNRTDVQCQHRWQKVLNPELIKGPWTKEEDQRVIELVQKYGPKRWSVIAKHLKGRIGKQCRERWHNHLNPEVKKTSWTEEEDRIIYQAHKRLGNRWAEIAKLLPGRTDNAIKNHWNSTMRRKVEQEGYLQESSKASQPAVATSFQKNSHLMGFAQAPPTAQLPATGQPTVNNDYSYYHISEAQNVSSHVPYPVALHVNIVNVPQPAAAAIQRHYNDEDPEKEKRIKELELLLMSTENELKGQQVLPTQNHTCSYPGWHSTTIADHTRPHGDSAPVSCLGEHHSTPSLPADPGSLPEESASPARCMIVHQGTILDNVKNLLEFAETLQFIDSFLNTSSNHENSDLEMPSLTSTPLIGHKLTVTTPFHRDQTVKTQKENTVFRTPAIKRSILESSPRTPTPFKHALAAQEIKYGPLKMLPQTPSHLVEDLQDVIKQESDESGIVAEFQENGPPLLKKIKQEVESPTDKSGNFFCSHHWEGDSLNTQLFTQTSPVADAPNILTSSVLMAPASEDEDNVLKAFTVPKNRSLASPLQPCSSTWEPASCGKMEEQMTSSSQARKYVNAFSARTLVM

The assay has as its target Transcriptional activator Myb (Homo sapiens) (UniProt P10242). Nature of the assay: ATG_Myb_CIS: Attagene CIS-FACTORIAL HepG2 Assay for human Myeloblastosis (Myb) Proto-Oncogene Transcription Factor (AID 2282986). The following applies: HepG2 Attagene CIS-FACTORIAL Myb reporter transcription; actives raise or lower the signal. The method, then: ATG_CIS is a cell-based, multiplexed-readout assay that uses HepG2, a human liver cell line, with measurements taken at 24 hours after chemical dosing in a 24-well plate.ATG_Myb_CIS is one of 52 assay component(s) measured or calculated from the ATG_CIS assay. It is designed to make measurements of mRNA induction, a form of inducible reporter, as detected with fluorescence intensity signals by Reverse transcription polymerase chain reaction (RT-PCR) and Capillary electrophoresis technology.Data from the assay component ATG_Myb_CIS was analyzed into 1 assay endpoint. This assay endpoint, ATG_Myb_CIS, was analyzed with bidirectional fitting relative to DMSO as the negative control and baseline of activity. Using a type of inducible reporter, measures of mRNA for gain or loss-of-signal activity can be used to understand the reporter gene at the transcription factor-level as they relate to the gene MYB. Furthermore, this assay endpoint can be referred to as a primary readout, because this assay has produced multiple assay endpoints where this one serves a reporter gene function. To generalize the intended target to other relatable targets, this assay endpoint is annotated to the dna binding intended target family, where the subfamily is MYB proteins.
Human liver HepG2 cells are transiently transfected with multiple reporter transcription units (MRTUs) in 6-well plates using FuGene 6 reagent (Roche; 3 ml FuGene/1 mg DNA). The MRTU constructs are regulated by a cis-regulating element (promoter). […] A major difference between the CIS and TRANS system is that in CIS activities of endogenous TFs are measured, whereas the TRANS assay evaluates changes in activities of exogenous, chimeric NR-Gal4 proteins. […] At the end of 24 hour incubation, total RNA was isolated using TriZol reagent (Invitrogen). The isolated RNA is then reverse-transcribed using oligo(dT) primer and Mo-MLV reverse transcriptase (Invitrogen) with DNAse I (Ambion) treatment for 30 min. The one-tenth of the produced cDNA was amplified by PCR using Taq DNA polymerase (Invitrogen) and two reporter sequence-specific primers. The PCR products were fluorescently labeled by primer extension with 6-arboxyfluorescein (6-FAM) 5'-labeled reporter sequence-specific primer (2 min at 95 C, 20 s at 68 C and 10 min at 72 C) and these products were digested with 5U of HpaI (New England Biolabs) for 2h at 37 C. The fragments were purified using Qiaquick PCR columns (Qiagen), analyzed on an ABI 3130xL genetic analyzer (Applied Biosystems) with peak positions identified by using a set of X-rhodamine (ROX)-labeled MapMarker1000 molecular weight standards (BioVentures). The raw capillary electrophoresis data was processed using Attagraph software (Attagene).
Regarding `CC(C)(C)c1n[nH]c(=O)n(N)c1=O`, the result was inactive.

For `C=CC(=O)NC(C)(C)CS(=O)(=O)O`, the outcome was inactive. For `C=C(C)[C@@H]1CCC2=CCC[C@@H](C)[C@]2(C)C1`, the call was inactive. Take `O=C(c1ccccc1)C1CCC1`: the result was inactive. For `Cc1ccc2c(c1)C(=O)c1ccccc1C2=O`, the call was inactive.

Take `CC=CC(=O)N(CC)c1ccccc1C`: the call was inactive. Regarding `[Cl][In]([Cl])[Cl]`, the outcome was inactive. For `CC/C=C\CCOC(=O)CCCCC`, the molecule was classed as inactive.

Regarding `CC1=CC[C@H](C(C)C)C=C1`, the molecule was called inactive. In the case of `O=C(O)c1cc2ccccc2nc1C(=O)O`, the molecule was called inactive. On to `O=C(C(Cl)Cl)N1CCOC12CCCCC2`, for which the result was inactive. With `CCOC(=O)CC(C(C)=O)C(C)=O` the entry was “inactive”. Turning to `CCCOC(=O)CCCCC(=O)OCCC`, the molecule was called inactive. For the molecule `C=C(C)[C@H]1CC=C(C)CC1`, the outcome was inactive. Take `c1ccc2c(c1)ccc1cc3c(ccc4ccccc43)cc12`: the molecule was classed as inactive. `O=C(O)C(c1ccc(Cl)cc1)c1ccc(Cl)cc1`: the molecule was classed as inactive.

Regarding `COc1c2ccoc2cc2oc(=O)ccc12`, the outcome was inactive. Take `CC(C)=CC1CC(C)CCO1` (stereo not given): the call was inactive. Consider `CCCC(C)CCC(C)=O` (stereo not given), for which the molecule was classed as inactive. Consider `CC(=O)CC(N)=O`, for which the result was inactive.

`COc1cc(C)ccc1C(C)C`: the molecule was classed as inactive.

Turning to `C#CC1(O)CC[C@H]2[C@@H]3CCC4=CCCC[C@@H]4[C@H]3CC[C@@]21C` (stereo not given in full), the molecule was called inactive. With `COC(=O)c1cc(Cl)ccc1[N+](=O)[O-]`, the molecule was classed as inactive. In the case of `CCCCCC/C=C\CCCCCCCC(=O)O`, the result was inactive. For `CC1(C)[C@H]2CC[C@]1(C)C(=O)C2`, the call was inactive. As for `Cc1ccc(N)c([N+](=O)[O-])c1`, the call was inactive. As for `C=C1[C@H]2CC[C@@H]3[C@H]2C(C)(C)CCC[C@]13C`, the entry is “inactive”; as for `CC[C@H]1OC(=O)[C@H](C)[C@@H](O[C@H]2C[C@@](C)(OC)[C@@H](O)[C@H](C)O2)[C@H](C)[C@@H](O[C@@H]2O[C@H](C)C[C@H](N(C)C)[C@H]2O)[C@](C)(O)C[C@@H](C)C(=NOCOCCOC)[C@H](C)[C@@H](O)[C@]1(C)O`, “inactive”. `C1=Cc2ccccc2C1`: the molecule was classed as inactive. Take `CC(C)(C)c1ccc(-c2ccc(C(C)(C)C)cc2)cc1`: the result was inactive.

On to `CCCC(=O)OCc1ccccc1`, for which the molecule was called inactive. As for `COC=O`, the call was inactive.

Consider `CCCCCCC(O)CO` (stereo not given), for which the molecule was called inactive. As to `CCCCCCC1(C)CCC(=O)O1` (stereo not given), the call was inactive. In the case of `CC(=O)Oc1ccc(C)cc1`, the molecule was classed as inactive.

Turning to `CC(C)=CCCC(C)C=O` (stereo not given), the molecule was called inactive.

Regarding `O=C(OCC1CCC2OC2C1)C1CCC2OC2C1` (stereo not given), the result was inactive. With `COC(F)(F)C(F)(C(F)(F)F)C(F)(F)F`, the molecule was called inactive. On to `O=P(O)(O)Oc1ccccc1`, for which the call was inactive.

For the molecule `Cc1ccc(C(C)(C)C)cc1`, the molecule was called inactive.

The values are drawn from PubChem BioAssay (EPA / NIEHS).
